# Bioassay records: PubChem, The Scripps Research Institute Molecular Screening Center
# Compounds with a hit are over-represented: about 2.8% of the library has one in this group of screens.
# PME-1 primary: PME-1 (human) inhibition; recombinant PME-1, FP-Rh probe fluorescence polarization; Q9Y570; actives 0.53% (n = 320,000); inhibition, % at 5.9 µM;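 active = inhibition above the campaign mean of all compounds plus 3 SD, cut at about 26% in these data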;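 note: competitive labeling of PME-1 active site by serine hydrolase directed probe; 0% = PME-1 with DMSO and 100% = wells lacking PME-1 enzyme; inhibitors block probe labeling so polarization falls and inhibition rises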
# PAFAH1B2 inh: inhibitors of human PAFAH1B2. recombinant PAFAH1B2, FP-rhodamine activity probe, fluorescence polarization. inhibition, % at 3.39 µM. actives 1.2% (n = 340,000). AID 492953;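 active = inhibition above the mean of all tested compounds plus 3 SD, cut at about 24% in these data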;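 note: 0% = enzyme with DMSO and 100% = wells lacking PAFAH1B2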
# Fam108B counter: Fam108B inhibition, counter-screen for RBBP9 inhibitors | AID 1947 | inhibition, % at 9.51 µM | recombinant Fam108B, FP-Rh probe fluorescence polarization | actives 0.33% (n = 300,000);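 active = inhibition above the screen mean inhibition plus 3 SD, computed separately per campaign, cut at about 18% in these data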;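 note: inhibitors lower polarization as less probe binds the enzyme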
# pPAFAH FP inh: inhibitors of human plasma PAF acetylhydrolase (pPAFAH); actives 1.5% (n = 330,000); recombinant pPAFAH, FP-rhodamine probe fluorescence polarization; inhibition, % at 3.39 µM; Q13093;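 active = inhibition above the mean inhibition across the screen plus 3 SD, cut at about 25% in these data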;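 note: inhibitors block binding of the rhodamine activity-based probe so polarization drops; 0% = enzyme with DMSO and 100% = wells lacking pPAFAH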
# Target sequence (Q13093 whole entry, looked up): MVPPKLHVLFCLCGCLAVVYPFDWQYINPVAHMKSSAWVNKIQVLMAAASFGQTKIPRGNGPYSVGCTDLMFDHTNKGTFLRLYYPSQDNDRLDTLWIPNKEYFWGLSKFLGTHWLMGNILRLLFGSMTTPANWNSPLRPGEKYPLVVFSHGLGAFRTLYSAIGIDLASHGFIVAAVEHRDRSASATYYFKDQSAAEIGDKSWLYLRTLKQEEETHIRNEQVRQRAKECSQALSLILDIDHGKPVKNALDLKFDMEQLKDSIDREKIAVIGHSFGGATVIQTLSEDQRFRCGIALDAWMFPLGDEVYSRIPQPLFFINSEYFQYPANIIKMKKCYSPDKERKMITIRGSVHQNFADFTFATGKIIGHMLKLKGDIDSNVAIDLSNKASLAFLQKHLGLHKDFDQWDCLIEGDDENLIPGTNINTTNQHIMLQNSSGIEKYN
# PAFAH2 inh: inhibitors of human PAFAH2; Q99487; actives 0.99% (n = 340,000); AID 492956; recombinant PAFAH2, FP-rhodamine activity probe, fluorescence polarization; inhibition, % at 3.39 µM;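 active = inhibition above the mean over all tested compounds plus 3 SD, cut at about 30% in these data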;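 note: inhibitors block probe labeling of enzyme so polarization drops; 0% = enzyme with DMSO and 100% = wells lacking PAFAH2 protein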
# PAFAH1B3 inh: blocks human PAF acetylhydrolase 1B catalytic subunit 3; Q15102; recombinant PAFAH1B3, FP-rhodamine probe, fluorescence polarization; inhibition, % at 3.39 µM; actives 0.28% (n = 340,000);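 active = inhibition above the screen-wide average of all tested compounds plus 3 SD, cut at about 25% in these data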;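 note: 0% = enzyme with DMSO only and 100% = wells lacking PAFAH1B3 protein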
# * hit, by the source's call; nt = not tested or not shown.
SMILES,PME-1 primary,PAFAH1B2 inh,Fam108B counter,pPAFAH FP inh,PAFAH2 inh,PAFAH1B3 inh
Cc1ccccc1NC(=O)c1ccccn1,-2,1,4,27*,-9,6
CCc1ccc(N2C(=O)Cc3c2nc(N)c(C#N)c3N)cc1,7,9,0,11,0,4
CCC(C(=O)OCC(=O)Nc1c(C)nn(-c2ccccc2)c1C)c1ccccc1 (stereo not drawn),1,3,-5,12,1,-1
Cc1ccccc1NC(=O)c1sc2nc(N3CCOCC3)c3c(c2c1N)CCCC3,12,3,1,27*,-1,4
O=C(COC(=O)c1ccc(Br)o1)Nc1ncc(Cl)cc1Cl,3,-1,2,13,12,0
Cc1ccc(S(=O)(=O)N(C)C)cc1NC(=O)COC(=O)CN1C(=O)c2ccccc2C1=O,-1,4,nt,5,0,-7
COc1cc(/C=C/C(=O)OCC(=O)NCc2ccc3c(c2)OCO3)cc(OC)c1OC,nt,2,nt,4,23,7
CC(NC(N)=O)C12CC3CC(CC(C3)C1)C2 (stereo not drawn),-11,26*,1,3,4,5
COc1cc(C2C3CN(C)CC=C3C(C#N)=C(N)C2(C#N)C#N)ccc1OC(C)C (stereo not drawn),3,3,-5,6,17,5
COc1ccc(CCNC(=O)COC(=O)c2cc(S(=O)(=O)N3CCCC3)ccc2O)cc1,0,2,nt,-4,4,4
O=C(O)CN1C(=O)C(=O)N(Cc2ccc(Cl)cc2Cl)C1=O,-9,25*,2,6,-3,5
O=C(Nc1c(C(=O)O)[nH]c2ccccc12)NC1CCCCC1,1,27*,5,11,45*,-3
CC(C)N(C(=O)COC(=O)c1cccc(S(=O)(=O)N2CC3(C)CC2CC(C)(C)C3)c1)C(C)C (stereo not drawn),nt,12,nt,nt,7,-3
COc1cc(C(=O)COC(=O)c2cnc(C)cn2)ccc1OC(F)F,2,3,-1,-8,0,4
COc1ccc(C(=O)NCCN2CCOCC2)c(OC)c1OC,6,2,5,7,-6,5
CCCCOC(=O)c1ccc(NS(=O)(=O)c2cc(-c3nnnn3CC)ccc2OC)cc1,5,6,-4,28*,0,9
O=C(NCN1CCOCC1)c1cnccn1,3,3,-3,3,-5,8
COC1=CC(=O)c2c(ccc3ncnc(N)c23)C1=O,nt,22,nt,nt,48*,69*
O=C(Cc1ccc(Cl)cc1Cl)Nc1cccc(S(=O)(=O)Nc2ccccc2F)c1,0,21,-3,27*,-6,-8
O=[N+]([O-])c1cc(-n2cnnn2)ccc1N1CCC(Cc2ccccc2)CC1,8,6,7,28*,0,3
CCNC(=S)NNC(=O)c1cc(-c2cccc(C)c2)nc2ccccc12,1,32*,-1,23,-3,0
CSc1cccc(NC(=S)N(Cc2ccccc2)Cc2cccnc2)c1,8,4,-1,6,3,6
COc1cccc(-n2c(=O)n(Cc3ccccc3)c(=O)c3[nH]cnc32)c1,2,2,1,2,-3,-5
O=[N+]([O-])c1ccccc1S(=O)(=O)NCCSc1ccccc1,-1,29*,2,1,12,7
Cc1ccccc1NS(=O)(=O)c1ccc(C(=O)NCC(c2ccco2)N2CCCCC2)cc1 (stereo not drawn),-2,6,0,34*,-1,-1
SMILES,PME-1 primary,PAFAH1B2 inh,Fam108B counter,pPAFAH FP inh,PAFAH2 inh,PAFAH1B3 inh
O=C(Cn1cnc2scc(-c3cccc([N+](=O)[O-])c3)c2c1=O)NCc1ccco1,9,-4,-3,26*,18,4
O=C(NCCc1ccccc1)C1CCCN1C(=O)Nc1cccc(Cl)c1 (stereo not drawn),1,27*,0,6,8,-1
CCOc1ncccc1C(=O)OCC(=O)NC1CCCCC1,nt,3,nt,31*,79*,8
Oc1[nH]c2ccccc2c1N=Nc1ncnc2c1oc1ccccc12,30*,nt,4,8,nt,nt
Cc1ccc(S(=O)(=O)CCC(=O)OCC(=O)N2CCN(S(=O)(=O)c3ccc(Cl)cc3)CC2)cc1,7,22,0,13,-2,8
NC(=S)N/N=C/c1c[nH]c2ccc(OCc3ccccc3)cc12,17,6,16,15,0,6
O=C(NCCN1CCOCC1)NC1(C(F)(F)F)Oc2ccc(Cl)cc2O1 (stereo not drawn),-2,8,0,2,-2,0
Cc1cc(C)cc(N(CCC#N)C(=O)COC(=O)c2ccc(OCc3c(C)noc3C)cc2)c1,-2,-2,-1,7,-2,-4
CC(=O)N1CCSc2ccc(S(=O)(=O)Nc3ccc(C)cc3)cc21,6,8,6,25*,12,2
CCOc1ccc(N2CC(C(=O)OCC(=O)NCc3ccccc3)CC2=O)cc1 (stereo not drawn),8,-3,3,27*,-2,-5
COc1cccc(/C=N/NC(=S)Nc2cccc(S(=O)(=O)N(C)C)c2)c1,15,3,-1,2,4,6
CC(=O)c1ccc(NS(=O)(=O)c2ccc(CC(C)C)cc2)cc1,4,28*,-1,17,2,-1
Cc1cccnc1NC(=O)CSc1ncnc2sc(C)c(C)c12,5,0,3,3,10,-1
NC(=O)c1ccc([N+](=O)[O-])cc1SCc1ccccc1,6,2,7,23,12,7
CC1=C(C)C(=O)C(N2CCOCC2)=CC1=O,nt,2,nt,nt,-3,0
COc1ccc(CN(C)CC(=O)Nc2sc3c(c2C#N)CCC3)c(OC)c1,2,24*,2,5,8,6
O=C(O)CC/C(=N\Nc1ccc(S(=O)(=O)N2CCCC2)cc1[N+](=O)[O-])c1cccs1,nt,28*,nt,nt,9,10
CC(C)CSc1nc2c(=O)[nH][nH]c(=O)c2n1Cc1ccccc1,2,19,4,30*,1,9
O=C(COC(=O)c1c(F)cccc1F)Nc1ccc2c(c1)OCO2,nt,-4,nt,nt,10,2
N#Cc1c(-c2c(Cl)cccc2Cl)noc1/C=C/Nc1ccc(C(=O)O)cc1,3,-2,9,25*,22,-8
O=C(CCS(=O)(=O)Cc1ccccc1)N1CCN(c2ccccc2)CC1,-2,2,-6,11,8,-1
Nc1cccc2cc(S(=O)(=O)O)ccc12,nt,31*,nt,nt,30*,49*
